This is a sample that favours compounds with a hit; in the whole collection about 4.7% have one here.
LMP1 NFkB inh: EBV LMP1-driven NF-kappaB luciferase reporter inhibitors, primary screen, cell-based, luminescence, single point. LMP1-induced NF-kappaB luciferase reporter cells. inhibition, % at 12.5 µM. 0.69% of 350,000 active. AID 504558, 2011; in the data active = inhibition above about 41%
TWEAK Fn14 block: inhibitors of TWEAK-Fn14 signaling, primary screen, luciferase reporter cells, uHTS. inhibition, % at 10 µM. TWEAK-stimulated Fn14 reporter cells, luciferase luminescence, 8 h. 2% of 360,000 active; in the data active = inhibition above about 50%
TROY NFkB inh: inhibitors of TROY-driven NF-kB signaling, primary screen, Q293 LMP1-TROYcd cells, NF-kB luciferase, uHTS. Q293 LMP1-TROYcd NF-kB luciferase reporter, 4 h. 0.98% of 360,000 active. AID 1347056, 2019. inhibition, % at 10 µM;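 active = compounds whose plate-normalised and pattern-corrected inhibition of the luciferase reporter signal at the single screening dose is 50% or more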
HSP90 refold inh: HSP90 inhibitors, primary screen, cell lysate, luminescence; Heat shock protein HSP 90 (rabbit reticulocyte lysate; luciferase refolding); Rabbit reticulocyte lysate, luciferase refolding luminescence, 3 h; inhibition, % at 5.6 µM; 0.91% of 290,000 active;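 active = inhibition above the screen-wide mean plus 3 SD, computed separately per campaign, cut at about 16% in these data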;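 note: inhibitors lower the luminescence because luciferase stays unfolded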
HSF1 inh: HSF1 inhibitors in luciferase reporter cells, primary screen, cell-based, NIH3T3, luminescence; NIH3T3-HGL HSE-luciferase, MG132-induced, luminescence 8 h; stronger effect = lower value; activity change, negative = inhibition, % at 7.5 µM (by protocol); 0.77% of 300,000 active; AID 2098, 2009;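 active = more than half of replicate wells show activity change below -50%, luminescence cut by over half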;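 note: luciferase reports HSF-1 transcriptional activity via heat shock element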
HSF-1 act: HSF-1 activators, primary screen, NIH3T3-HGL cells, MG132 stress, luminescence, single point; 1.7% of 300,000 active; activation, % at 9 µM; NIH3T3-HGL HSF-1 luciferase reporter, 8 h; 100% = twice DMSO control signal;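 active = mean replicate activation of at least 50% with a set share of replicates each reaching 50%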
Of the large screens only hits and unclear results are named; the others gave an inactive call.

CCn1c(C)nc2cc(C(=O)NNC(=S)Nc3ccc(Cl)cc3)ccc21	none
C[C@@H]1CN([C@@H](C)CO)C(=O)CCCn2nncc2CO[C@H]1CN(C)Cc1cccnc1	none (no result: HSP90 refold inh, HSF1 inh, HSF-1 act)
COc1ccc(OC)c2sc(N(CCCN(C)C)C(=O)c3ccc(S(=O)(=O)N4CCc5ccccc5C4)cc3)nc12	HSF1 inh -69 (no result: LMP1 NFkB inh, TWEAK Fn14 block, TROY NFkB inh, HSP90 refold inh)
Cc1sc2ncnc(N/N=C/c3ccc(O)cc3)c2c1C	TWEAK Fn14 block 52
O=S(=O)(/N=C/c1c(O)ccc2ccccc12)c1ccccc1	none
CCC(=O)NC(c1ccc(Cl)cc1Cl)c1ccc2cccnc2c1O (stereo not given)	LMP1 NFkB inh 49.3
CCc1nc2ccc(C(=O)N3CCN(CC)CC3)cc2nc1CC	none
NCCCN1CCOCC1	none
CCOC(=O)C(NC(=O)c1ccccc1)C(C)(C)SCc1ccccc1 (stereo not given)	none (no result: HSP90 refold inh, HSF1 inh, HSF-1 act)
O=C(NCc1ccco1)/C(=C/c1ccco1)NC(=O)c1ccco1	none
CCCNC(=O)C1(C)CCN(C(=O)COc2ccc(Cl)cc2Cl)C1 (stereo not given)	none (no result: LMP1 NFkB inh, HSP90 refold inh, HSF1 inh, HSF-1 act)
O=[N+]([O-])c1cccc(S(=O)(=O)Nc2ccc(S(=O)(=O)N3CCCC3)cc2)c1	none
CC(CCC(=O)O)C1CC[C@H]2C3CCC4CC(=O)CCC4(C)[C@H]3CC(=O)C12C (stereo not given in full)	HSF-1 act 58
COc1ccccc1NS(=O)(=O)c1ccc2oc(SCc3ccc(C#N)cc3)nc2c1	TWEAK Fn14 block 57.7
CCc1nc2c(OCC(=O)C(C)(C)C)cccn2c1N(C=O)Cc1ccc(OC)cc1	none (no result: LMP1 NFkB inh, HSP90 refold inh, HSF1 inh, HSF-1 act)
CCc1nc2ccc(C(=O)N3CCN(c4ccccc4)CC3)cn2c1N(C)CCC(C)C	none (no result: LMP1 NFkB inh, HSP90 refold inh, HSF1 inh, HSF-1 act)
Fc1ccc(NC(=S)SCc2ccc3c(c2)OCO3)cc1F	none (no result: HSP90 refold inh, HSF1 inh, HSF-1 act)
CCc1ccccc1NC(=O)CC(c1ccc(OC)cc1)n1cccc1 (stereo not given)	HSF-1 act 81
NC(=O)CSc1nnc(-c2ccco2)n1-c1ccc(F)cc1	none (no result: HSP90 refold inh, HSF1 inh, HSF-1 act)
COc1ccc(CCNc2ncnc3sc(C)cc23)cc1OC	TWEAK Fn14 block 76
CN(C)C=NC(=O)c1cc(C(=O)c2ccccc2Cl)c[nH]1	none
Nc1ccc(-c2cnc(N)c(C(=O)c3cccnc3)n2)cn1	LMP1 NFkB inh 67, TWEAK Fn14 block 79 (no result: HSP90 refold inh, HSF1 inh, HSF-1 act)
Cc1ccc2nc(C(F)(F)F)c(C#N)c(N)c2c1	TWEAK Fn14 block 64, TROY NFkB inh 53
CCC(=O)c1ccc(OCC(=O)Nc2ccccc2C(=O)N2CCCCC2)cc1	none (no result: HSP90 refold inh)
N#CC1=C2N=C(N)c3c(sc4c3CCCCC4)N2C2=C(C(=O)CCC2)C1c1ccccc1 (stereo not given)	TROY NFkB inh 54
CCc1c(C)nc(SCC(=O)Nc2cccc(Br)c2)[nH]c1=O	HSF-1 act 57
COC(=O)c1c(N)[nH]c(C(=O)c2ccccc2)c1-c1ccc(Br)cc1	none (no result: LMP1 NFkB inh, HSP90 refold inh, HSF1 inh, HSF-1 act)
Cc1ccccc1C(=O)NCCN1CCC(n2c(=O)[nH]c3ccccc32)CC1	none (no result: LMP1 NFkB inh, HSP90 refold inh, HSF1 inh, HSF-1 act)
CCS(=O)(=O)c1ccc2oc(=O)c(/C=C(\O)c3ccc(Cl)cc3)nc2c1	none
COCCSc1nnc(NC(=O)c2ccc([N+](=O)[O-])cc2)s1	none
O=[N+]([O-])c1cccc(NC(=S)Nc2nc(-c3ccccc3Cl)cs2)c1	TWEAK Fn14 block 56
CN(C)CCCN(Cc1cc2cc3c(cc2[nH]c1=O)OCO3)C(=S)Nc1cccc(Cl)c1	TROY NFkB inh 51
CN1CCN(C(=O)c2ccc(-c3cnn(C)c3)c3ccoc23)CC1	none (no result: LMP1 NFkB inh, HSP90 refold inh, HSF1 inh, HSF-1 act)
CC(C)C/C=C1\CCc2c([nH]c3ccccc23)C1=O	HSF-1 act 59
CCOc1cc(N2CCOCC2)c(OCC)cc1NC(=O)c1cc(-c2ccco2)nc2ccccc12	HSF1 inh -77.0
OC(CNCc1cccc(Cl)c1)c1ccccc1 (stereo not given)	HSF-1 act 72
O=[N+]([O-])c1ccc(CSc2ccc(S(=O)(=O)N3CCOCC3)cn2)cc1	none (no result: HSP90 refold inh, HSF1 inh, HSF-1 act)
CCOc1ccc(C(CC(=O)O)NC(=O)c2sc3ccccc3c2Cl)cc1 (stereo not given)	LMP1 NFkB inh 51
